Experimental data reported in PubChem BioAssay AID1159580 (chemical genetic matrix, 2015).
Values joined by “and” are separate entries in the source; they are usually repeats but may differ in a detail not shown here. Equal entries are not always repeated. About 2,000 (36%) of roughly 5,500 compounds were called active. Another 18% or so got no clear call; they are omitted. Rule as the data show it: active = normalized growth mostly below about 0.91 (no sharp cut-off); inconclusive = no clear call, values can overlap the other calls; inactive = mostly above about 0.92. The list shows a part of the results.

Test: chemical genetic growth profiling, strain panel (AID 1159580);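 also: tested at 20 µM; growth read once vehicle control cultures reached saturation at 30 °C; 1 = growth at the plate median or of vehicle wells; lower values mean less growth of the strain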
Settings: growth OD

Measured: normalized growth

Cc1cccc(C)c1OCC(C)N (stereo not drawn)
inactive: S. cerevisiae deletion strains, locus YKL009W, strain mrt4, hits give low values 0.972 | S. cerevisiae deletion strains, locus YKL068W, hits give low values 0.982 | S. cerevisiae deletion strains, locus YKL085W, strain MDH1 (second series), hits give low values 1.04 | S. cerevisiae deletion strains, locus YKL085W, strain MDH1, hits give low values 1.04 | S. cerevisiae deletion strains, locus YKL160W, strain elf1, hits give low values 1 | S. cerevisiae deletion strains, locus YKL190W, strain CNB1, hits give low values 0.996 | S. cerevisiae deletion strains, locus YKR001C, strain vps1, hits give low values 0.99 | S. cerevisiae deletion strains, locus YKR026C, strain gcn3, hits give low values 0.999 | S. cerevisiae deletion strains, locus YKR091W, strain srl3, hits give low values 1.01 | S. cerevisiae deletion strains, locus YLL001W, strain dnm1, hits give low values 1.02 | S. cerevisiae deletion strains, locus YLL026W, hits give low values 1.02 | S. cerevisiae deletion strains, locus YLL041C, strain sdh2, hits give low values 1.01 | S. cerevisiae deletion strains, locus YLR027C, strain aat2, hits give low values 1.01 | S. cerevisiae deletion strains, locus YLR039C, strain RIC1, hits give low values 1.02 | S. cerevisiae deletion strains, locus YLR058C, strain SHM2, hits give low values 0.998 | S. cerevisiae deletion strains, locus YLR102C, strain apc9, hits give low values 0.989 | S. cerevisiae deletion strains, locus YLR113W, strain HOG1, hits give low values 0.987 | S. cerevisiae deletion strains, locus YLR221C, strain rsa3, hits give low values 1 | S. cerevisiae deletion strains, locus YLR258W, strain gsy2, hits give low values 1.01 | S. cerevisiae deletion strains, locus YLR262C, strain YPT6 (second series), hits give low values 1.01 | S. cerevisiae deletion strains, locus YLR262C, strain YPT6, hits give low values 0.993 | S. cerevisiae deletion strains, locus YLR268W, strain sec22, hits give low values 0.993 | S. cerevisiae deletion strains, locus YLR320W, strain mms22, hits give low values 1.03 | S. cerevisiae deletion strains, locus YLR330W, strain CHS5, hits give low values 0.992 | S. cerevisiae deletion strains, locus YLR342W, strain FKS1 (second series), hits give low values 1.01 | S. cerevisiae deletion strains, locus YLR342W, strain FKS1, hits give low values 1.01 | S. cerevisiae deletion strains, locus YLR357W, strain rsc2, hits give low values 1.02 | S. cerevisiae deletion strains, locus YLR370C, strain arc18, hits give low values 1.01 | S. cerevisiae deletion strains, locus YLR371W, strain rom2, hits give low values 0.988 | S. cerevisiae deletion strains, locus YLR384C, strain iki3, hits give low values 1.01 | S. cerevisiae deletion strains, locus YLR418C, strain cdc73, hits give low values 1.03 | S. cerevisiae deletion strains, locus YML016C, strain PPZ1, hits give low values 0.995 | S. cerevisiae deletion strains, locus YML032C, strain rad52, hits give low values 1 | S. cerevisiae deletion strains, locus YML120C, strain ndi1, hits give low values 1 | S. cerevisiae deletion strains, locus YML124C, strain tub3, hits give low values 0.991 | S. cerevisiae deletion strains, locus YMR058W, strain fet3, hits give low values 1.02 | S. cerevisiae deletion strains, locus YMR078C, strain ctf18, hits give low values 0.986 | S. cerevisiae deletion strains, locus YMR125W, strain sto1, hits give low values 1.01 | S. cerevisiae deletion strains, locus YMR129W, hits give low values 0.994 | S. cerevisiae deletion strains, locus YMR205C, strain PFK2, hits give low values 1.03 | S. cerevisiae deletion strains, locus YMR223W, strain ubp8, hits give low values 1.01 | S. cerevisiae deletion strains, locus YMR231W, strain pep5, hits give low values 1.01 | S. cerevisiae deletion strains, locus YMR263W, strain SAP30, hits give low values 0.993 | S. cerevisiae deletion strains, locus YMR307W, strain GAS1, hits give low values 0.969 | S. cerevisiae deletion strains, locus YNL067W, strain RPL9B, hits give low values 1.01 | S. cerevisiae deletion strains, locus YNL071W, strain lat1, hits give low values 1.01 | S. cerevisiae deletion strains, locus YNL153C, strain GIM3, hits give low values 1.03 and 1 | S. cerevisiae deletion strains, locus YNL175C, strain NOP13, hits give low values 1 | S. cerevisiae deletion strains, locus YNL183C, strain NPR1, hits give low values 0.956 | S. cerevisiae deletion strains, locus YNL197C, strain WHI3, hits give low values 0.992 | S. cerevisiae deletion strains, locus YNL209W, strain ssb2, hits give low values 1.01 | S. cerevisiae deletion strains, locus YNL224C, strain SQS1, hits give low values 1 | S. cerevisiae deletion strains, locus YNL233W, strain BNI4, hits give low values 1.03 | S. cerevisiae deletion strains, locus YNL248C, strain rpa49, hits give low values 0.991 | S. cerevisiae deletion strains, locus YNL250W, strain rad50, hits give low values 0.987 | S. cerevisiae deletion strains, locus YNL271C, strain bni1, hits give low values 0.985 | S. cerevisiae deletion strains, locus YNL298W, strain CLA4, hits give low values 0.986 | S. cerevisiae deletion strains, locus YNL307C, strain MCK1, hits give low values 1.02 | S. cerevisiae deletion strains, locus YNL322C, strain KRE1 (second series), hits give low values 1 | S. cerevisiae deletion strains, locus YNL322C, strain KRE1, hits give low values 0.991 | S. cerevisiae deletion strains, locus YNR049C, strain mso1, hits give low values 1 | S. cerevisiae deletion strains, locus YNR052C, strain pop2, hits give low values 0.977 | S. cerevisiae deletion strains, locus YOL006C, strain TOP1, hits give low values 1.11 | S. cerevisiae deletion strains, locus YOL012C, strain htz1 1.19 | S. cerevisiae deletion strains, locus YOL147C, strain pex11, hits give low values 0.99 | S. cerevisiae deletion strains, locus YOR001W, strain rrp6, hits give low values 0.994 | S. cerevisiae deletion strains, locus YOR061W, strain CKA2, hits give low values 0.998 | S. cerevisiae deletion strains, locus YOR069W, strain VPS5, hits give low values 0.988 | S. cerevisiae deletion strains, locus YOR070C, strain gyp1, hits give low values 0.997 | S. cerevisiae deletion strains, locus YOR080W, strain dia2, hits give low values 1.01 | S. cerevisiae deletion strains, locus YOR083W, strain WHI5 (second series), hits give low values 1 | S. cerevisiae deletion strains, locus YOR083W, strain WHI5, hits give low values 0.993 | S. cerevisiae deletion strains, locus YOR106W, strain vam3, hits give low values 1.01 | S. cerevisiae deletion strains, locus YOR136W, strain idh2, hits give low values 0.987 | S. cerevisiae deletion strains, locus YOR144C, strain elg1, hits give low values 0.991 | S. cerevisiae deletion strains, locus YOR184W, strain ser1, hits give low values 1.03 | S. cerevisiae deletion strains, locus YOR231W, strain MKK1, hits give low values 0.999 | S. cerevisiae deletion strains, locus YOR265W, strain rbl2, hits give low values 1.01 | S. cerevisiae deletion strains, locus YOR270C, strain vph1, hits give low values 1.05 | S. cerevisiae deletion strains, locus YOR290C, strain snf2, hits give low values 1 | S. cerevisiae deletion strains, locus YOR316C, strain cot1, hits give low values 0.977 | S. cerevisiae deletion strains, locus YPL051W, strain arl3, hits give low values 1 | S. cerevisiae deletion strains, locus YPL078C, strain atp4, hits give low values 1 | S. cerevisiae deletion strains, locus YPL106C, strain sse1, hits give low values 1.02 | S. cerevisiae deletion strains, locus YPL240C, strain hsp82, hits give low values 1.01 | S. cerevisiae deletion strains, locus YPL241C, strain CIN2, hits give low values 0.995 | S. cerevisiae deletion strains, locus YPL256C, strain CLN2, hits give low values 0.998 | S. cerevisiae deletion strains, locus YPR119W, strain clb2, hits give low values 0.993 | S. cerevisiae deletion strains, locus YPR141C, strain kar3, hits give low values 0.983 | S. cerevisiae deletion strains, locus YPR163C, strain tif3, hits give low values 0.981 | S. cerevisiae deletion strains, locus YPR167C, strain met16, hits give low values 0.978 | S. cerevisiae deletion strains, strain wtn01, hits give low values 0.983 | S. cerevisiae strains, strain wild type, hits give low values 0.997
